From PubChem
The list is not random: actives were taken first. Their share in the collection is about 7.4%.
FLuc modulator = qHTS profiling assay for firefly luciferase inhibitor/activator using purifed enzyme and Km concentrations of substrates (counterscreen for miR-21 project) | purified FLuc, Km substrates, luminescence inhibition | Potency, µM (top dose mostly 57.5 µM), inactives show top-dose activity change, negative = inhibition, actives largely listed as inhibitors | actives 6.9% (n = 360,000);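 also: plate controls were vehicle for no effect and reference inhibitor for full effect; nearly all actives have a fitted effect of over 55% in size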
Target sequence (P08659 whole entry, looked up): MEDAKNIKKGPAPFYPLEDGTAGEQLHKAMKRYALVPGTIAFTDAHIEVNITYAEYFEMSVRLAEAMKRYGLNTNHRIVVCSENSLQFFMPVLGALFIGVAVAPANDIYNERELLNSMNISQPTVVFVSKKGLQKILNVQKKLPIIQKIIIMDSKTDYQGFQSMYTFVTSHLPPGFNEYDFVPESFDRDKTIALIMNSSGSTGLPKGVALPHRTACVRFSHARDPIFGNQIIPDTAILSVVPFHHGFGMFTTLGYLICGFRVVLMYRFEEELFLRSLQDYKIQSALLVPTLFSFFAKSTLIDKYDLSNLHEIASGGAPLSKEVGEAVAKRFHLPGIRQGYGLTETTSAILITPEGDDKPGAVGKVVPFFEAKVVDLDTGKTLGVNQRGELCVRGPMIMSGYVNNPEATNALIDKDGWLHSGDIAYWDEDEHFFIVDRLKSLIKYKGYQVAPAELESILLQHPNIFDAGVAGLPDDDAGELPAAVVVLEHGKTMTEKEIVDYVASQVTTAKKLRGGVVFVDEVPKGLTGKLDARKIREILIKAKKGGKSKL
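Purified P. pyralis luciferase (10nM final) with 10uM D-luciferin and 10uM ATP (Km levels) in 50mM Tris acetate pH 7.5, 10mM Mg acetate, 0.01% Tween-20, 0.05% BSA; qHTS 6-point titration, ~60 µM downward; luminescence read.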
Rab9 prom act = qHTS Assay for Rab9 Promoter Activators | Huh7 Rab9 promoter-luciferase reporter, luminescence, 24 h | Potency, µM (doses to about 9.22 µM), without a hit: at the top dose activation, negative = inhibition, hits mostly activators | actives 2.8% (n = 320,000) | AID 485297, 2010; also: % of control where 0% means no effect; nearly all actives have a fitted effect of over 60% in size
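Quantitative HTS format; Huh7 Rab9-luciferase reporter cells (1500/well) receive compound 2 h post-plating, incubate 24 h at 37 °C, then get luciferase reagent for 10 min before luminescence reading.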
NPC1 promoter act = qHTS Assay for NPC1 Promoter Activators; Huh7 NPC1 promoter luciferase reporter, 24 h; actives 2.4% (n = 320,000); AID 485313, 2010; Potency, µM (top dose mostly 9.22 µM), for the others: at the highest dose activation, usual class: activators; also: % of control where 0% means no effect; nearly all actives have a fitted effect of over 60% in size
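Stably transfected Huh7 (NPC1 promoter→luciferase), 1500 cells/well in Opti-MEM + 10% FBS, 2 h settle, then compound 24 h at 37 °C. Luminescence after 10 min with Amplite reagent.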
SMN2 splice up = qHTS Assay for Enhancers of SMN2 Splice Variant Expression. HEK293 SMN2-luciferase splicing reporter, luminescence, 30-36 h. actives 2.8% (n = 210,000). Potency, µM (titrated, usually from 46.1 µM), for inactives: top-dose activity change, positive = activation, hits mostly activators; also: % of control where 0% means no effect; nearly all actives have a fitted effect of over 55% in size
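HEK293 cells carry an SMN2 […]–luciferase reporter in which exon 7 inclusion puts luciferase in frame. Cells were plated 10-12 h before compound addition, then incubated 30-36 h at 37C. ONE-Glo luminescence was read; sodium butyrate at 4.5 mM final served as control.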
Luc counter = Counterscreen for Luciferase (Kinase-Glo TM) Inhibition. Kinase-Glo luciferase, ATP luminescence, 8 min. Potency, µM (doses to about 38.3 µM), for inactives: at the highest dose activity change, negative = inhibition, usual class: inhibitors. actives 0.28% (n = 200,000); also: % is scaled to controls: 0 for no effect and ±100 for the full control effect; nearly all actives have a fitted effect of over 60% in size
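Compounds were added to a substrate mix at pH 7.2 (50 mM imidazole, 10 uM ATP, within the enzyme's linear range), followed by Kinase-Glo detection reagent; luminescence was measured after 8 minutes at ambient temperature.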
ELG1 genotox = qHTS screen for small molecules that induce genotoxicity in human embryonic kidney (HEK293T) cells expressing luciferase-tagged ELG1; HEK293T ELG1-luciferase reporter, luminescence, 16 h; Potency, µM (highest dose often 46 µM), for the others: top-dose activity change, positive = activation, most hits filed as activators; actives 1.3% (n = 330,000); AID 504466, 2011; also: % of control where 0% means no effect; nearly all actives have a fitted effect of over 60% in size
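DMSO vehicle served as control against compound-treated ELG1-luciferase HEK293T cells; exposure lasted 16 hr at 37 °C and 5% CO2, followed by ONE-Glo luminescence detection after 30 min.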
Active calls of the source: *; [ ] = remark or other dose. Calls follow the shape of the dose curve; as a rule, active = well fitted curve in the direction sought with a large enough effect; inconclusive = small, poorly fitted or top-dose-only effect, or another doubt; inactive = no such curve, though single readings can be large; an effect the other way counts as inactive or inconclusive. Potency is read from the fitted curve at half-maximal effect.

CSc1nc2ccc(NC(=O)c3ccc(Cl)s3)cc2s1 was read as FLuc modulator 1.9µM*, Rab9 prom act 2.8µM*, NPC1 promoter act 2µM* and ELG1 genotox inconclusive.
For CCc1ccc(C2c3c(oc4ccc(F)cc4c3=O)C(=O)N2c2nc(C)c(C(=O)OC)s2)cc1 (stereo not given) the results were FLuc modulator 0% and SMN2 splice up 4%.
`O=C(O)Cc1sc(Nc2ccccc2)nc1-c1ccc(Cl)cc1` gave FLuc modulator inconclusive, Rab9 prom act -1%, NPC1 promoter act -13%, SMN2 splice up 11%, Luc counter 1% and ELG1 genotox inconclusive.
Screening COc1cc(/C=N/NC(=O)c2ccncc2)ccc1OC(=O)c1ccccc1Cl returned FLuc modulator inconclusive, Rab9 prom act -12%, NPC1 promoter act -6%, SMN2 splice up -1%, Luc counter -1% and ELG1 genotox -3%.
Screening COc1ccc2cc(CNc3ccc(OC)c(OC)c3)c(=O)n(CC(=O)Nc3ccc(C)cc3)c2c1 returned FLuc modulator 3%.
COc1cccc(C(=O)Nc2ccc(NC(=O)C(C)(C)C)cn2)c1 was read as FLuc modulator 0.85µM*, Rab9 prom act 0.32µM*, NPC1 promoter act 0.35µM*, SMN2 splice up 0.89µM*, Luc counter -11% and ELG1 genotox inconclusive.
`CCOc1ccccc1NC(=O)c1cc2ccccc2oc1=O` gave FLuc modulator -17%, Rab9 prom act 1.1µM*, NPC1 promoter act 3.2µM* and ELG1 genotox 9%.
Cc1ccc(C)c(C(=O)O/N=C(\N)c2ccc(Br)cc2)c1 was read as FLuc modulator 15µM*, Rab9 prom act 27%, NPC1 promoter act inconclusive, SMN2 splice up inconclusive, Luc counter -4% and ELG1 genotox inconclusive.
Screening CCOC(=O)N1CCN(C(=O)c2cc(-c3ccc(OCC)cc3)nc3ccccc23)CC1 returned FLuc modulator 0.21µM*, Rab9 prom act inconclusive, NPC1 promoter act 23%, SMN2 splice up 13µM*, Luc counter -9% and ELG1 genotox 0%.
For O=C(COC(=O)Cc1ccccc1F)Nc1ccc(SC(F)F)cc1 the results were FLuc modulator 13µM*, Rab9 prom act -3%, NPC1 promoter act -2%, SMN2 splice up inconclusive, Luc counter -4% and ELG1 genotox 0%.
Screening COc1ccc(-c2cc(C(=O)NCc3ccco3)c3ccccc3n2)c(OC)c1 returned FLuc modulator inconclusive, Rab9 prom act 0%, NPC1 promoter act -4% and ELG1 genotox -13%.
Screening Cc1ccc(C)c(N2CCN(C(=O)C3CCCN(S(=O)(=O)c4ccc5c(c4)oc(=O)n5C)C3)CC2)c1 (stereo not given) returned FLuc modulator -1% and SMN2 splice up -71%.
Screening N=C1C2=C3Sc4ccccc4N3CCCC2=NN1c1cccc(S(=O)(=O)O)c1 returned FLuc modulator 19µM*, Rab9 prom act -2%, NPC1 promoter act -4% and ELG1 genotox -1%.
Screening COc1ccc2occ(C(=O)c3ccc(N)cc3)c2c1 returned FLuc modulator 6µM*, Rab9 prom act 0.63µM*, NPC1 promoter act 1.4µM* and ELG1 genotox inconclusive.
For CCCNC(=O)C1CC(=O)N(c2ccc(OCc3ccc(Cl)cc3)cc2)C1 (stereo not given) the results were FLuc modulator 2.1µM*, Rab9 prom act 4µM*, NPC1 promoter act 1.4µM* and ELG1 genotox 1.8µM*.
For COc1ccc(-c2cc(C(=O)OCC(=O)c3c(N)n(C)c(=O)n(C)c3=O)c3ccccc3n2)cc1 the results were FLuc modulator 7.6µM*, Rab9 prom act 14%, NPC1 promoter act -1%, SMN2 splice up -5%, Luc counter 0% and ELG1 genotox 2%.
Cc1cc(C)cc(NC(=O)Nc2cccc(S(N)(=O)=O)c2)c1 was read as FLuc modulator 15µM*, Rab9 prom act 1%, NPC1 promoter act 2% and ELG1 genotox 0%.
COc1ccc2cc(CCC(C)=O)ccc2c1 was read as FLuc modulator inconclusive, Rab9 prom act inconclusive, NPC1 promoter act inconclusive, SMN2 splice up 13µM* and Luc counter -2%.
